Test results reported in PubChem BioAssay (NCATS).
Values joined by “and” are separate entries in the source; they are usually repeats but may differ in a detail not shown here. Equal values may be shown once. Results filed as inconclusive are left out. Active and inactive are the calls of the source. Calls follow the shape of the dose curve; as a rule, active = well fitted inhibition curve with a large enough effect; inconclusive = small, poorly fitted or top-dose-only effect; inactive = flat fitted curve, though single readings scatter.

Experiments:
FAB9 = experiment: qHTS profiling for inhibitors of Plasmodium falciparum proliferation (AID 504749); details: P. falciparum in erythrocytes, SYBR Green DNA, 72 h; series mostly up to 28.7 µM
Method in brief: (§1)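 Fluorescence of SYBR Green-bound parasite DNA, read at 485/535 nm, served as the growth measure. Infected erythrocytes were cultured with compound 72 h; artemisinin (0.29 uM) and DMSO wells defined the normalization range.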

GB4 = experiment: as above; details: P. falciparum in erythrocytes, SYBR Green DNA, 72 h; series mostly up to 28.7 µM
Method in brief: as §1

HB3 = experiment: as above; details: P. falciparum in erythrocytes, SYBR Green DNA, 72 h; series mostly up to 28.7 µM
Method in brief: as §1

ICS = experiment: as above; details: P. falciparum in erythrocytes, SYBR Green DNA, 72 h; series mostly up to 28.7 µM
Method in brief: as §1

JCK = experiment: as above; details: P. falciparum in erythrocytes, SYBR Green DNA, 72 h; series mostly up to 28.7 µM
Method in brief: as §1

N140 = experiment: as above; details: P. falciparum in erythrocytes, SYBR Green DNA, 72 h; series mostly up to 28.7 µM
Method in brief: as §1

P93_24 = experiment: as above; details: P. falciparum in erythrocytes, SYBR Green DNA, 72 h; series mostly up to 28.7 µM
Method in brief: as §1

P94_40 = experiment: as above; details: P. falciparum in erythrocytes, SYBR Green DNA, 72 h; series mostly up to 28.7 µM
Method in brief: as §1

PAD = experiment: as above; details: P. falciparum in erythrocytes, SYBR Green DNA, 72 h; series mostly up to 28.7 µM
Method in brief: as §1

PC15 = experiment: as above; details: P. falciparum in erythrocytes, SYBR Green DNA, 72 h; series mostly up to 28.7 µM
Method in brief: as §1

PC26 = experiment: as above; details: P. falciparum in erythrocytes, SYBR Green DNA, 72 h; series mostly up to 28.7 µM
Method in brief: as §1

PC49 = experiment: as above; details: P. falciparum in erythrocytes, SYBR Green DNA, 72 h; series mostly up to 28.7 µM
Method in brief: as §1

SC27B = experiment: as above; details: P. falciparum in erythrocytes, SYBR Green DNA, 72 h; series mostly up to 28.7 µM
Method in brief: as §1

TAB109 = experiment: as above; details: P. falciparum in erythrocytes, SYBR Green DNA, 72 h; series mostly up to 28.7 µM
Method in brief: as §1

TAB113 = experiment: as above; details: P. falciparum in erythrocytes, SYBR Green DNA, 72 h; series mostly up to 28.7 µM
Method in brief: as §1

TAB165 = experiment: as above; details: P. falciparum in erythrocytes, SYBR Green DNA, 72 h; series mostly up to 28.7 µM
Method in brief: as §1

W2 = experiment: as above; details: P. falciparum in erythrocytes, SYBR Green DNA, 72 h; series mostly up to 28.7 µM
Method in brief: as §1

CRL-7250 = normal cell line; experiment: Cytotoxic Profiling of Annotated Libraries Using Quantitative High-Throughput Screening (AID 1296008); details: Five cell lines viability, CellTiter-Glo ATP luminescence, 48-72 h; max response: hits give low values; as to max response: % is scaled to controls: 0 for no effect and ±100 for the full control effect
Method in brief: (§2)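 Compounds were pin-transferred onto cells and incubated 48 or 72 hr at 37 degree Celsius, 95% humidity. CellTiter-Glo was added, plates sat 10 min at room temperature, then ATP-coupled luminescence was imaged as the viability read-out.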

HEK293 = experiment: as above; details: Five cell lines viability, CellTiter-Glo ATP luminescence, 48-72 h; max response: hits give low values
Method in brief: as §2

HaCat = experiment: as above; details: Five cell lines viability, CellTiter-Glo ATP luminescence, 48-72 h; max response: hits give low values
Method in brief: as §2
Also: nearly all actives have a fitted effect of over 60% in size.
Potency is read from the fitted curve at half-maximal effect.

CCC(=O)Nc1ccc(O)cc1
inactive: Potency (FAB9) | Potency (GB4) | Potency (HB3) | Potency (ICS) | Potency (JCK) | Potency (N140) | Potency (P93_24) | Potency (P94_40) | Potency (PAD) | Potency (PC15) | Potency (PC26) | Potency (PC49) | Potency (SC27B) | Potency (TAB109) | Potency (TAB113) | Potency (TAB165) | Potency (W2) | max response (CRL-7250) -0.238% | outcome (HEK293) | outcome (HaCat)

NC1CCN(c2cccc(Cl)n2)CC1
active: Potency (GB4) 7.57 µM | Potency (W2) 6.01 µM
inactive: Potency (FAB9) | Potency (HB3) | Potency (ICS) | Potency (JCK) | Potency (N140) | Potency (PAD) | Potency (PC15) | Potency (PC26) | Potency (PC49) | Potency (SC27B) | Potency (TAB109) | Potency (TAB113) | Potency (TAB165) | max response (CRL-7250) 0.115% | max response (HEK293) -9.08% | outcome (HaCat)

COc1cc(C)c(Cc2cnc(N)nc2N)cc1OC
active: Potency (FAB9) 5.62 µM | Potency (GB4) 3.79 µM
inactive: Potency (ICS) | Potency (JCK) | Potency (N140) | Potency (P93_24) | Potency (P94_40) | Potency (PAD) | Potency (PC15) | Potency (PC26) | Potency (PC49) | Potency (SC27B) | Potency (TAB109) | Potency (TAB113) | Potency (TAB165) | max response (CRL-7250) 0.178% | outcome (HEK293) | outcome (HaCat)

COc1ccc2c(c1)C(=O)N(CCc1ccc(S(=O)(=O)NC(=O)NC3CCCCC3)cc1)C(=O)C2(C)C
inactive: Potency (FAB9) | Potency (GB4) | Potency (HB3) | Potency (ICS) | Potency (JCK) | Potency (N140) | Potency (P93_24) | Potency (P94_40) | Potency (PAD) | Potency (PC15) | Potency (PC26) | Potency (PC49) | Potency (SC27B) | Potency (TAB109) | Potency (TAB113) | Potency (TAB165) | Potency (W2) | max response (CRL-7250) 2.02% and -12.3% | max response (HEK293) -11% | max response (HaCat) 4.11%

CCCCCCCCCCCCOS(=O)(=O)O
inactive: Potency (FAB9) | Potency (GB4) | Potency (HB3) | Potency (ICS) | Potency (JCK) | Potency (N140) | Potency (P93_24) | Potency (P94_40) | Potency (PAD) | Potency (PC15) | Potency (PC26) | Potency (PC49) | Potency (SC27B) | Potency (TAB109) | Potency (TAB113) | Potency (TAB165) | Potency (W2) | outcome (CRL-7250) | outcome (HEK293) | outcome (HaCat)

COc1cc(C(=O)N2CCOCC2)cc(OC)c1OC
inactive: Potency (FAB9) | Potency (GB4) | Potency (HB3) | Potency (ICS) | Potency (JCK) | Potency (N140) | Potency (P93_24) | Potency (P94_40) | Potency (PAD) | Potency (PC15) | Potency (PC26) | Potency (PC49) | Potency (SC27B) | Potency (TAB109) | Potency (TAB113) | Potency (TAB165) | Potency (W2) | max response (CRL-7250) 0.938% | max response (HEK293) 1.96% | outcome (HaCat)

CC(O)COc1ccccc1 (stereo unspecified)
inactive: Potency (FAB9) | Potency (GB4) | Potency (HB3) | Potency (ICS) | Potency (JCK) | Potency (N140) | Potency (P93_24) | Potency (P94_40) | Potency (PAD) | Potency (PC15) | Potency (PC26) | Potency (PC49) | Potency (SC27B) | Potency (TAB109) | Potency (TAB113) | Potency (TAB165) | Potency (W2) | max response (CRL-7250) 2.21% | outcome (HEK293) | outcome (HaCat)

COc1ccc(S(=O)(=O)Nc2nnc(CC(C)C)s2)cc1
inactive: Potency (FAB9) | Potency (GB4) | Potency (HB3) | Potency (ICS) | Potency (JCK) | Potency (N140) | Potency (P93_24) | Potency (P94_40) | Potency (PAD) | Potency (PC15) | Potency (PC26) | Potency (PC49) | Potency (SC27B) | Potency (TAB109) | Potency (TAB113) | Potency (TAB165) | Potency (W2) | max response (CRL-7250) 0.202% | max response (HEK293) -9.93% | max response (HaCat) -5.69%

CC(=O)c1ccc2c(c1)N(CCCN(C)C)c1ccccc1S2
active: Potency (W2) 1.02 µM
inactive: Potency (FAB9) | Potency (HB3) | Potency (ICS) | Potency (N140) | Potency (P94_40) | Potency (PAD) | Potency (PC15) | Potency (PC26) | Potency (PC49) | Potency (SC27B) | Potency (TAB109) | Potency (TAB113) | Potency (TAB165)

CN(C)CCC=C1c2ccccc2CCc2ccccc21
inactive: outcome (HaCat)

CCCCN1CCCC[C@H]1C(=O)Nc1c(C)cccc1C
active: Potency (W2) 6.75 µM
inactive: Potency (FAB9) | Potency (HB3) | Potency (ICS) | Potency (JCK) | Potency (N140) | Potency (P93_24) | Potency (P94_40) | Potency (PAD) | Potency (PC15) | Potency (PC26) | Potency (PC49) | Potency (SC27B) | Potency (TAB109) | Potency (TAB113) | Potency (TAB165) | max response (CRL-7250) 2.72% and -2.26% | max response (HEK293) -17.3% and -9.85% | max response (HaCat) -56.1%

C[C@]12C[C@H](O)[C@H]3[C@@H](CCC4=CC(=O)CC[C@@]43C)[C@@H]1CC[C@@H]2C(=O)CO
inactive: Potency (GB4) | Potency (ICS) | Potency (PC15) | Potency (PC26) | Potency (W2) | max response (CRL-7250) 3.36% | outcome (HEK293) | max response (HaCat) 1.38%

CN1CCN(C2Cc3ccccc3Sc3ccc(Cl)cc32)CC1 (stereo unspecified)
active: Potency (ICS) 12.6 µM | Potency (TAB165) 12.6 µM | Potency (W2) 3.79 µM
inactive: Potency (FAB9) | Potency (HB3) | Potency (JCK) | Potency (N140) | Potency (P94_40) | Potency (PC15) | max response (CRL-7250) -15.1% | outcome (HaCat)

CC(CN1c2ccccc2Sc2ccccc21)N(C)C (stereo unspecified)
inactive: Potency (FAB9) | Potency (HB3) | Potency (ICS) | Potency (JCK) | Potency (P94_40) | Potency (PAD) | Potency (PC15) | Potency (PC26) | Potency (PC49) | Potency (TAB109) | Potency (TAB113) | Potency (TAB165) | max response (HaCat) 3.18%
active: Potency (N140) 4.47 µM | Potency (HEK293) 11.9 µM

O=C1NC(=O)[C@@]2(CCOc3ccc(F)cc32)N1
inactive: Potency (FAB9) | Potency (GB4) | Potency (HB3) | Potency (ICS) | Potency (JCK) | Potency (N140) | Potency (P93_24) | Potency (P94_40) | Potency (PAD) | Potency (PC15) | Potency (PC26) | Potency (PC49) | Potency (SC27B) | Potency (TAB109) | Potency (TAB113) | Potency (TAB165) | Potency (W2)
